Experimental findings from PubChem BioAssay are described below.

The structures appear in SMILES notation. Activity calls are given as the source filed them.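 Rule for the calls: active = compounds whose cell count with miR-34 switched on is under 0.7 times the count with it off; inactive = the rest.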

The nature of this experiment: sensitizers of A549 cells to miR-34 induction, primary screen, imaging, A549 dox-inducible miR-34, nuclei and caspase counts (AID 1347080). Note: test concentration not given here. Particulars: A549 miR-34 inducible, Hoechst nuclei count, 48 h.
Where [1] appears, read: stronger effect = lower value, cell number ratio, induced over uninduced.
[2] abbreviates: measured here: relative caspase fold change +Dox/-Dox.
[3] abbreviates: measured here: total cells with miR-34 induction, stronger effect = lower value.
The mark [4] stands for this setting: measured here: total cells without miR-34 induction.

`CCCCC/C=C/C=C1/C=CC(=O)[C@@H]1C/C=C\CCCC(=O)O`: the fold change by setting is: under setting [1], 0.952 (inactive); under setting [2], 1.85. In addition, the cell count reads like this: under setting [3], 5680; under setting [4], 5960.
Taken in the same sequence, the figures for `COc1ccc(C[C@H](N)C(=O)N[C@H]2[C@@H](O)[C@H](n3cnc4c(N(C)C)ncnc43)O[C@@H]2O)cc1` were 0.887 (inactive), 1.17, 1130 and 1270.
With `CCOc1c2c(c(OCC)c3ccccc13)C(=O)N(c1ccc(CC(=O)NS(=O)(=O)c3ccccc3)cc1)C2`, the fold change under setting [1] was 0.911 (inactive) and the fold change under setting [2] amounted to 1.11. Also, the cell count was found to be 5560 under setting [3] and 6100 under setting [4].
Consider `CCCCCCCCCCCCCCCC(=O)OC[C@H](COP(=O)([O-])OCC[N+](C)(C)C)OC(=O)CCCCCCCCCCCCCCC`, for which the fold change under setting [1] was 0.881 (inactive) and the fold change under setting [2] was 0.572. In addition, the cell count reads like this: under setting [3], 5330; under setting [4], 6060.
In the case of `CCCCC[C@H](O)/C=C/[C@@H]1[C@@H](C/C=C\CCCC(=O)NCCO)[C@@H](O)C[C@H]1O`, the fold change runs as follows: under setting [1], 0.899 (inactive); under setting [2], 1.5. Further, the cell count by setting is: under setting [3], 5200; under setting [4], 5780.
`CCCCC[C@H](O)CC[C@@H]1[C@@H](C/C=C\CCCC(=O)O)[C@@H](O)C[C@H]1O`: the fold change under setting [1] was 0.936 (inactive) and the fold change under setting [2] amounted to 1.41. In addition, the cell count under setting [3] turned out to be 6190 and the cell count under setting [4] turned out to be 6610.
Taken in the same sequence, the figures for `O=C(O)CCCCCC[C@H]1C(=O)C[C@@H](O)[C@@H]1/C=C/[C@@H](O)Cc1ccccc1` were 1.03 (inactive), 1.38, 5710 and 5540.
`CCCCC[C@H](O)/C=C/[C@H]1C2COC(C2)[C@@H]1C/C=C\CCCC(=O)O` (stereo not given in full): the fold change under setting [1] is 0.904 (inactive) and the fold change under setting [2] was 0.954. In addition, the cell count under setting [3] worked out at 5380 and the cell count under setting [4] is 5950.
As for `O=P(O)(O)OC1C(O)C(OP(=O)(O)O)C(O)C(OP(=O)(O)O)C1O` (stereo not given), the fold change by setting is: under setting [1], 0.967 (inactive); under setting [2], 0.962. Further, the cell count under setting [3] came out at 5750 and the cell count under setting [4] was 5950.
Consider `COc1ccc2cc(C(C#N)OC(=O)CC3OC3c3ccccc3)ccc2c1` (stereo not given), for which the fold change is 0.909 (inactive) under setting [1] and 0.7 under setting [2]. In addition, the cell count was determined as 5490 under setting [3] and 6040 under setting [4].
As to `CN(C)c1ccc(C(=O)NCCCCCC(=O)NO)cc1`, the fold change under setting [1] was 0.991 (inactive) and the fold change under setting [2] is 1.29. For the same compound, the cell count by setting is: under setting [3], 5550; under setting [4], 5600.
Taken in the same sequence, the figures for `CCCCC[C@@](C)(O)/C=C/[C@H]1C(=O)C[C@H](O)[C@@H]1C/C=C\CCCC(=O)O` were 0.936 (inactive), 1.24, 5370 and 5740.
`CCCCCCCCCCCCCCCC(=O)NC[C@@H](C)O`: the fold change is 1.02 (inactive) under setting [1] and 0.848 under setting [2]. Besides, the cell count amounted to 6270 under setting [3] and 6160 under setting [4].
`CCCCCCCCCCCCCCCC(=O)OC[C@H](COP(=O)([O-])OCC[N+](C)(C)C)OC(=O)CCCCCCCC(=O)O`: the fold change runs as follows: under setting [1], 0.924 (inactive); under setting [2], 0.678. Further, the cell count was 5760 under setting [3] and 6240 under setting [4].
As for `COC(=O)C1=CC[C@@]23CC[C@@H]([C@@](C)(/C=C/C=C(\C)C(=O)O)OC2=O)[C@@]3(OC(C)=O)CC1`, the fold change by setting is: under setting [1], 1.15 (inactive); under setting [2], 0.682. Also, the cell count was 2140 under setting [3] and 1860 under setting [4].
With `COc1cc([C@@H]2c3cc4c(cc3[C@@H](OC3OC5COC(C)OC5C(O)C3O)[C@H]3COC(=O)[C@H]23)OCO4)cc(OC)c1O` (stereo not given in full), the fold change reads like this: under setting [1], 0.828 (inactive); under setting [2], 1.04. Moreover, the cell count under setting [3] came to 1840 and the cell count under setting [4] is 2230.
Taken in the same sequence, the figures for `O=C(O)CCC/C=C\C[C@H]1C(=O)C=C[C@@H]1/C=C/[C@@H](O)CCc1ccccc1` were 0.944 (inactive), 0.959, 5880 and 6220.
As to `CC(C)=CCC/C(C)=C/CC/C(C)=C/CC[C@]1(C)CCc2cc(O)c(C)c(C)c2O1`, the fold change is 0.98 (inactive) under setting [1] and 0.749 under setting [2]. The cell count under setting [3] worked out at 5370 and the cell count under setting [4] is 5480.
As for `CCCCC[C@H](O)/C=C/[C@H]1C=CC(=O)[C@H]1CCCCCCC(=O)O`, the fold change runs as follows: under setting [1], 0.88 (inactive); under setting [2], 1.97. The cell count under setting [3] is 5070 and the cell count under setting [4] worked out at 5760.
As to `CCC(C)(C)C(=O)C(=O)N1CCCC[C@H]1C(=O)O[C@H](CCc1ccc(OC)c(OC)c1)c1cccc(N)c1`, the fold change under setting [1] is 0.702 (inactive) and the fold change under setting [2] came out at 0.49. Also, the cell count under setting [3] was found to be 4270 and the cell count under setting [4] worked out at 6080.
For the compound `CCCCC/C=C\C/C=C\C/C=C\C/C=C\CCCC(=O)OCC(O)CO` (stereo not given), the fold change was 0.924 (inactive) under setting [1] and 0.738 under setting [2]. Besides, the cell count reads like this: under setting [3], 4970; under setting [4], 5380.
On to `NCc1cccc2ccncc12`, for which the fold change by setting is: under setting [1], 0.913 (inactive); under setting [2], 0.524. Also, the cell count reads like this: under setting [3], 5270; under setting [4], 5780.
Take `CC(CN1CCC(n2c(=O)[nH]c3cc(Cl)ccc32)CC1)NC(=O)c1ccc2ccccc2c1` (stereo not given): the fold change runs as follows: under setting [1], 1.08 (inactive); under setting [2], 1.2. Also, the cell count was found to be 5810 under setting [3] and 5380 under setting [4].
Taken in the same sequence, the figures for `CCCCC(C)(C)[C@H](O)/C=C/[C@H]1C=CC(=O)[C@@H]1C/C=C\CCCC(=O)O` were 0.967 (inactive), 1.18, 5990 and 6200.
On to `CCCCCCCC/C=C\CCCCCCCC(=O)NCC`, for which the fold change was 1.03 (inactive) under setting [1] and 0.997 under setting [2]. Besides, the cell count under setting [3] worked out at 6050 and the cell count under setting [4] stood at 5880.
Taken in the same sequence, the figures for `CCCCCC(=O)CC[C@H]1C(=O)C[C@H](O)[C@@H]1C/C=C\CCCC(=O)O` were 1.27 (inactive), 1.09, 6060 and 4770.
As to `CCCCC/C=C\C/C=C\C/C=C\CCCC/C=C\CCC(=O)O`, the fold change reads like this: under setting [1], 0.938 (inactive); under setting [2], 0.754. Also, the cell count came to 5780 under setting [3] and 6170 under setting [4].
In the case of `CCCCCCCCCCCCC(=O)N[C@H]1CCOC1=O`, the fold change under setting [1] is 0.915 (inactive) and the fold change under setting [2] is 1.35. Also, the cell count was found to be 5190 under setting [3] and 5670 under setting [4].
As to `O=C(O)CCC/C=C\C[C@H]1C(=O)C=C[C@@H]1/C=C/[C@@H](O)COc1ccccc1`, the fold change under setting [1] is 0.91 (inactive) and the fold change under setting [2] was determined as 1.28. Also, the cell count under setting [3] is 5700 and the cell count under setting [4] is 6260.
As for `C=C1C[C@H](O)[C@H](C/C=C\CCCC(=O)O)[C@H]1/C=C/[C@@H](O)CCCCC`, the fold change is 0.988 (inactive) under setting [1] and 1.72 under setting [2]. Besides, the cell count by setting is: under setting [3], 5940; under setting [4], 6010.
